Among the data in PubChem BioAssay (NCI) are growth inhibition values, retold here.

The nature of this test: NCI Yeast Anticancer Drug Screen. Data for the rad50 strain (AID 155).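 Also: 0% = growth of vehicle-only cultures of the same strain.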 The note with it: S. cerevisiae rad50 strain growth inhibition, active compounds read high. As to the method:
Growth inhibition of yeast strains with defined genetic alterations is measured as a screen for potential anti-cancer activity. Selected strains with alterations in DNA damage repair or cell cycle control were exposed to compounds and growth inhibition was measured relative to vehicle treated controls. The strain used in this assay is rad50

Setting [1] is: at 5.0 µM (retest, dose inferred, filed as 0.5).
Where [2] appears, read: at 50.0 µM (retest, dose inferred, filed as 5.0).

The panel holds about 79,000 compounds, 15% with a hit somewhere; the sample as a whole holds those more often. A number with no mark means an inactive call. Activity calls are given as the source filed them. Rule as the data show it: active = growth inhibition above about 70%; inactive = the rest.

Consider `C/C(=N\NC(=S)N1CCN(c2cnccn2)CC1)c1ccccn1`, for which the growth inhibition by setting is: under setting [1], 24%; under setting [2], 98% (active); (at 50.0 µM) 91.4% (active).

Turning to `CCCCCCCC(=O)O[C@H]1[C@H]2[C@@H](CC1(C)C)C(=O)[C@]13O[C@H]1C(=O)[C@]1(CO1)[C@]23C`, the growth inhibition under setting [1] was 48%, the growth inhibition under setting [2] was 98% (active) and the growth inhibition (at 50.0 µM) is 91% (active).

As to `O=C(O)c1ccccc1-c1ccccc1C(=O)Nc1ccc2c(c1)Cc1cc(F)ccc1-2`, the growth inhibition runs as follows: under setting [1], 22%; under setting [2], 97% (active); (at 50.0 µM) 94.1% (active).

Regarding `CCOP(=O)(OCC)/C(C#N)=C/c1ccc(Oc2ccccc2)cc1`, the growth inhibition is -12% under setting [1], 97% (active) under setting [2] and 90.2% (active) (at 50.0 µM).

For `CCCCCCCCCCC(O)CN1CCN(c2cccc(Cl)c2)CC1` (configuration not stated), the growth inhibition is 95% (active) under setting [1], 98% (active) under setting [2] and 98.9% (active) (at 50.0 µM).

With `O=C1c2ccccc2S(=O)(=O)CC1Br` (configuration not stated), the growth inhibition by setting is: under setting [1], -7%; under setting [2], 96% (active); (at 50.0 µM) 99.2% (active).

For the molecule `CC[C@@H]1O[C@@H]([C@@H]2CC[C@](O)([C@]3(C)CC[C@@H]([C@@H](C)[C@@]4(O)CC[C@H](C)[C@@H](C[C@@]5(O)O[C@@H]([C@@H](C)[C@H](O)C[C@H]6CC[C@H](C)[C@@H]([C@@H](C)C(=O)O)O6)CC[C@@H]5C)O4)O3)O2)CC[C@@]1(C)O`, the growth inhibition runs as follows: under setting [1], 10%; under setting [2], 90% (active); (at 50.0 µM) 88.4% (active).

On to `OC(c1cc(-c2ccc(Cl)c(Cl)c2)nc2ccccc12)C1CCCCN1` (configuration not stated), for which the growth inhibition runs as follows: under setting [1], 95% (active); under setting [2], 70% (active); (at 50.0 µM) 38.2%.

With `Cc1ccccc1N=Nc1c(C)nn(C(N)=S)c1-c1ccccc1`, the growth inhibition runs as follows: under setting [1], 6%; under setting [2], 85% (active); (at 50.0 µM) 95.2% (active).

As to `CCOC(=O)C(=N\Nc1ccccc1C)/C(C)=N\NC(N)=S`, the growth inhibition reads like this: under setting [1], -9%; under setting [2], 37%; (at 50.0 µM) 73.5% (active).

On to `O=NN(CCCl)C(=O)Oc1ccc(OC(=O)N(CCCl)N=O)cc1`, for which the growth inhibition under setting [1] was 87% (active), the growth inhibition under setting [2] was 92% (active) and the growth inhibition (at 50.0 µM) was 59.6%.

Consider `Cc1ccc(C)c(NC(=O)CCC(=O)CC(=O)c2ccncc2)c1`, for which the growth inhibition reads like this: under setting [1], -4%; under setting [2], 12%; (at 50.0 µM) -32%.

For `OCCc1ccc(-n2cnc3c(Nc4ccc(Cl)cc4)ncnc32)cc1`, the growth inhibition was -3% under setting [1], 95% (active) under setting [2] and 47.2% (at 50.0 µM).

Take `CCOC(=O)c1c(N2CCCC2)nsc1Nc1ccc(F)cc1`: the growth inhibition by setting is: under setting [1], -3%; under setting [2], 90% (active); (at 50.0 µM) 91.8% (active).
